ERp5 inh – ERp5 (human) disulfide isomerase inhibition; Q15084; ERp5 insulin aggregation, absorbance 650 nm, 90 min; inhibition, % at 9.99 µM; 0.05% of 350,000 active; AID 651711;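 active = mean replicate inhibition above about 25%, with every replicate also reaching it, limit read from the data, passing the limit was not always enough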
HDAC3 inh – inhibitors of human histone deacetylase 3; O15379; recombinant HDAC3, fluorogenic peptide/trypsin coupled, fluorescence; inhibition, % at 8.3 µM; 0.15% of 320,000 active; AID 2718; in the data active = inhibition above about 26%, passing the limit was not always enough
Target sequence (O15379 whole entry, looked up): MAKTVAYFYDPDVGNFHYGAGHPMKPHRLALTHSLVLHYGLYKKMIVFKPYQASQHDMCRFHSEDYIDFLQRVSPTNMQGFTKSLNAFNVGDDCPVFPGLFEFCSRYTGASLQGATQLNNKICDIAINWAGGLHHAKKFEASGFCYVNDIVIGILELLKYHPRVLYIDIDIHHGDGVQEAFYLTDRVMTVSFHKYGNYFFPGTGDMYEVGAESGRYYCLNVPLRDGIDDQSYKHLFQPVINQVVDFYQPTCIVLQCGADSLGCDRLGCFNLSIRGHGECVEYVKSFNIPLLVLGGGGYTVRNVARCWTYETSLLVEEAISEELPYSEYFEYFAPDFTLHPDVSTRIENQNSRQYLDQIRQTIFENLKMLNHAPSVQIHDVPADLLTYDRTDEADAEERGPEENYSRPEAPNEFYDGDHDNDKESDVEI
ERAP1 inh – blocks human ERAP1 aminopeptidase activity; Q9NZ08; recombinant ERAP1, Leu-AMC fluorescence, 60 min; inhibition, % at 10.7 µM; 0.15% of 340,000 active; AID 652197;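 active = mean replicate inhibition of at least 30%, or all replicates individually reaching that 30% level; inactive = mean below 30% and not every replicate reaching it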
SIRT5 block – inhibitors of human sirtuin-5 desuccinylase; Q9NXA8; inhibition, % at 15 µM; 1.1% of 330,000 active; Purified SirT5, succinyl-peptide AMC, trypsin-coupled fluorescence; in the data active = inhibition above about 15%
PDI inh – PDI (human) enzyme inhibition | 0.052% of 350,000 active | AID 588391 | PDI insulin aggregation turbidity, A650, 90 min | inhibition, % at 10 µM | P07237;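 active = mean inhibition across replicates of 30% or more, whatever share of single replicates reach that level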
A number is an active result; ! = a repeat was not active. The full list was thinned out, with hits kept by preference.

For CC[N+]1(CC(O)COC2CC(C)CC(C)(C)C2)CCOCC1 (stereo not drawn) the results were ERp5 inh inactive, HDAC3 inh inactive, ERAP1 inh 107.5, SIRT5 block inactive and PDI inh inactive.
Screening COc1ccc(S(=O)(=O)Nc2ccc3c(c2)C(=O)N([C@@H](C)CO)C[C@H](C)[C@H](CN(C)S(=O)(=O)c2ccccc2)OCCCC[C@@H](C)O3)cc1 returned ERp5 inh inactive, ERAP1 inh inactive and SIRT5 block 15.
C[C@@H]1CN([C@@H](C)CO)S(=O)(=O)c2ccc(-c3cccnc3)cc2O[C@H]1CN(C)C(=O)C1CCC1 was read as ERp5 inh inactive, ERAP1 inh inactive and SIRT5 block inactive.
Clc1ccc2c(c1)-c1ccccc1C1=NCCN12 was read as ERp5 inh inactive, ERAP1 inh inactive, SIRT5 block inactive and PDI inh inactive.
C[C@@H]1CN([C@H](C)CO)C(=O)c2cc(NS(=O)(=O)c3ccc(Cl)cc3)ccc2O[C@@H](C)CCCCO[C@@H]1CN(C)Cc1ccc2c(c1)OCO2 was read as ERp5 inh inactive, ERAP1 inh inactive and SIRT5 block 19!.
`CCCC(=O)N1CC2(C1)CN(C(=O)C1CCCCC1)[C@H](CO)c1[nH]c3cc(OC)ccc3c12` gave ERp5 inh 36, ERAP1 inh inactive and SIRT5 block inactive.
CCC(C)(C)n1nnnc1C(c1cc2cc(C)ccc2[nH]c1=O)N1CCCc2ccccc21 (stereo not drawn) was read as ERp5 inh inactive, HDAC3 inh inactive, ERAP1 inh inactive, SIRT5 block 17.3 and PDI inh inactive.
For C[C@H]1CN([C@@H](C)CO)S(=O)(=O)c2ccc(-c3cccc(C(=O)N(C)C)c3)cc2O[C@@H]1CN(C)Cc1ccc2c(c1)OCO2 the results were ERp5 inh inactive, ERAP1 inh inactive and SIRT5 block 15.
Screening CN(CC(=O)Nc1ccc(F)cc1)C(=O)Cn1cnc2ccc([N+](=O)[O-])cc2c1=O returned ERp5 inh inactive, HDAC3 inh inactive, ERAP1 inh inactive, SIRT5 block 24 and PDI inh inactive.
C[C@@H]1CCCCO[C@@H](CN(C)S(C)(=O)=O)[C@@H](C)CN([C@@H](C)CO)C(=O)c2cc(NC(=O)CCCN(C)C)ccc2O1 was read as ERp5 inh inactive, ERAP1 inh inactive and SIRT5 block inactive.
For Cc1ccc(S(=O)(=O)Nc2ccc3c(c2)C(=O)N([C@H](C)CO)C[C@@H](C)[C@@H](CN(C)C(=O)Nc2c(C)noc2C)OCCCC[C@@H](C)O3)cc1 the results were ERp5 inh inactive, ERAP1 inh inactive and SIRT5 block inactive.
`C[C@@H]1CN([C@H](C)CO)C(=O)c2cc(NC(=O)C3CC3)ccc2O[C@H]1CN(C)Cc1ccc(-c2ccccc2)cc1` gave ERp5 inh inactive, ERAP1 inh inactive and SIRT5 block inactive.
`O=C(N[C@H]1CC[C@H](CCNC(=O)C2CCC2)O[C@H]1CO)c1ccncc1` gave ERp5 inh inactive, ERAP1 inh inactive and SIRT5 block inactive.
CCCC(=O)N1CCC2(CC1)CN(C(=O)C1CCCC1)[C@H](CO)c1[nH]c3cc(OC)ccc3c12 was read as ERp5 inh inactive, ERAP1 inh inactive and SIRT5 block inactive.
`CC[n+]1c(-c2ccccc2)csc1Nc1c(C)n(C)n(-c2ccccc2)c1=O` gave ERp5 inh inactive, HDAC3 inh inactive, ERAP1 inh inactive, SIRT5 block 21 and PDI inh inactive.
Screening N=C1/C(=C\c2ccc(SCc3ccccc3)o2)C(=O)N=C2SC(CC(=O)N3CCOCC3)=NN12 returned ERp5 inh inactive, HDAC3 inh inactive, SIRT5 block inactive and PDI inh inactive.
CN(C)CC(=O)Nc1ccc2c(c1)[C@@H]1C[C@H](CC(=O)NC3CCCC3)O[C@H](CO)[C@@H]1O2 was read as ERp5 inh inactive, ERAP1 inh inactive and SIRT5 block inactive.
C[C@H](CO)N1C[C@H](C)[C@H](CN(C)Cc2ccc(Cl)c(Cl)c2)Oc2ccc(NC(=O)CCCCCC(=O)Nc3ccccc3N)cc2C1=O was read as ERp5 inh inactive, ERAP1 inh inactive and SIRT5 block 24.
O=C(NNC(=O)c1cccs1)c1ccccc1 was read as ERp5 inh inactive, HDAC3 inh inactive, ERAP1 inh inactive, SIRT5 block inactive and PDI inh inactive.
`CN(CC(=O)Nc1ccccc1C(F)(F)F)C(=O)CSc1nnc(-c2ccncc2)n1C` gave ERp5 inh inactive, HDAC3 inh inactive, ERAP1 inh 35, SIRT5 block inactive and PDI inh inactive.
For C[C@@H]1CN([C@H](C)CO)S(=O)(=O)c2ccc(C#CC(C)(C)O)cc2O[C@H]1CN(C)Cc1ccccc1 the results were ERp5 inh inactive, ERAP1 inh inactive and SIRT5 block inactive.
`CCCCc1cc(=O)oc2c(CN(CC)CC)c(O)c(Cl)cc12` gave HDAC3 inh inactive and PDI inh inactive.
Screening C[C@H]1CN([C@@H](C)CO)C(=O)c2cc(NC(=O)CCCCCC(=O)Nc3ccccc3N)ccc2O[C@@H]1CN(C)Cc1ccncc1 returned ERp5 inh inactive and ERAP1 inh inactive.
`C[C@@H]1CCCCO[C@@H](CN(C)C(=O)C2CCCCC2)[C@H](C)CN([C@H](C)CO)C(=O)c2cc(NC(=O)NC3CCCCC3)ccc2O1` gave ERp5 inh inactive, ERAP1 inh inactive and SIRT5 block inactive.
Screening C#CCOCCOCCOCCNc1nc(N2CCN(C(=O)[C@H](CCCCN)n3cc(CCCC)nn3)CC2)nc(N2CCN(C(=O)[C@H](Cc3ccc(O)cc3)n3cc(CCO)nn3)CC2)n1 returned HDAC3 inh inactive and PDI inh 129.
`CCCCN(C)S(=O)(=O)c1c(C)[nH]c(=O)[nH]c1=O` gave ERp5 inh inactive, HDAC3 inh inactive, ERAP1 inh inactive, SIRT5 block inactive and PDI inh inactive.
`Cc1ccccc1S(=O)(=O)N1C[C@H](O)COC[C@@H]2O[C@H](CC(=O)NCCc3ccccc3)CC[C@H]21` gave ERp5 inh inactive, ERAP1 inh inactive and SIRT5 block inactive.
C/C=C/c1ccc2c(c1)O[C@H](CN(C)Cc1ccccc1F)[C@H](C)CN([C@H](C)CO)S2(=O)=O was read as ERp5 inh inactive, ERAP1 inh inactive and SIRT5 block 13.
Screening C[C@H]1CN([C@@H](C)CO)C(=O)Cc2cc(NS(=O)(=O)c3ccccc3)ccc2O[C@H]1CN(C)Cc1ccc(-c2ccccc2)cc1 returned ERp5 inh inactive, ERAP1 inh inactive and SIRT5 block inactive.
CCC(=O)Nc1ccc2c(c1)OC[C@@H](C)N(Cc1ccccc1F)C[C@H](C)[C@@H](OC)CN(C)C2=O was read as ERp5 inh inactive, ERAP1 inh inactive and SIRT5 block inactive.
Screening CC(=O)Nc1ccc2c(c1)C(=O)N(C)[C@@H]1CC[C@@H](CC(=O)NCc3ccccc3)O[C@H]1CO2 returned ERp5 inh inactive, ERAP1 inh inactive and SIRT5 block inactive.
CC(C)(C)c1cc(CN2CCCCC2)cc(C(C)(C)C)c1O was read as HDAC3 inh inactive.
